Bioassay records (PubChem BioAssay)
Only some compounds are listed: those with a hit (about 2.6% of all), similar ones and a draw of the others.
IDE cell inh: inhibitors of human insulin-degrading enzyme in cells; AID 434962; 320,000 compounds, 0.41% hits; inhibition, % at 5.59 µM; HEK cells, FAbetaB cleavage, fluorescence polarization; P14735;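 active means percent inhibition above the average of all tested compounds plus 3 SD, set per screening campaign, cut at about 16% in these data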;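 further: IDE supplied by intact live HEK cells; FP after avidin binding of uncleaved biotin substrate so inhibition keeps polarization high; 0% = DMSO wells and 100% = 60 µM reference IDE inhibitor Ii1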
Target sequence (P14735 whole entry, looked up): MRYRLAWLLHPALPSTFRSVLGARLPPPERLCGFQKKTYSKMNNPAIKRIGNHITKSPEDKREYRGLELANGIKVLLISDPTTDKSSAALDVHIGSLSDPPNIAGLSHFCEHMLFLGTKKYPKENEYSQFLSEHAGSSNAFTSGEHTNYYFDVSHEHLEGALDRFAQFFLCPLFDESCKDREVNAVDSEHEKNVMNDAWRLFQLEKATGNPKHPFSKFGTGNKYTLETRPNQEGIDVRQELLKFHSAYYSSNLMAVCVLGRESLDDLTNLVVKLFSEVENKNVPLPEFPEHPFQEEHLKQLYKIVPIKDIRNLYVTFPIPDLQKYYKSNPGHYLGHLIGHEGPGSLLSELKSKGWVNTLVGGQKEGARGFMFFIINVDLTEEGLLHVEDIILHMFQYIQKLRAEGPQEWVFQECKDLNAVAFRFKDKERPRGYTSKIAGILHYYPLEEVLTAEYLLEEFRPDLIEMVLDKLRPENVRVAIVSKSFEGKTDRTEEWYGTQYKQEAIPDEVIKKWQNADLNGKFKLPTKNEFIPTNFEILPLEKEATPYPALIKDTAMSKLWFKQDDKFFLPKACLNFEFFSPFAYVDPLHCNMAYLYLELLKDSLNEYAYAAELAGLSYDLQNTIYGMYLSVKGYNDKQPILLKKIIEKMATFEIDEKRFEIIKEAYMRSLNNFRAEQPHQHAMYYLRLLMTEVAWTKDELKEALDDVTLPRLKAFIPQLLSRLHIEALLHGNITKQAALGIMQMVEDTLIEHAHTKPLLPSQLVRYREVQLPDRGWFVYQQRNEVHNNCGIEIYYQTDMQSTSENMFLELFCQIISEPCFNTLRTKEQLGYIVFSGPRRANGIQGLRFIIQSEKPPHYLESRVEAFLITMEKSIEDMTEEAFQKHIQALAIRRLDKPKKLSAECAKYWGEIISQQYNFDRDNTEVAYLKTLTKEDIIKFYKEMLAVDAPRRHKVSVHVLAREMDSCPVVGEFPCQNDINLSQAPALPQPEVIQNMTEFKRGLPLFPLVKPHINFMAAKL
Myeloid diff 2: promotes myeloid progenitor differentiation | ER-HoxA9 myeloid progenitors, lysozyme-GFP differentiation, flow cytometry | calls only at 10 µM | 360,000 compounds, 1% hits;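 active means normalized GFP-positive differentiation at or above the plate's own cutoff, the solvent-only control mean plus 3 SD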;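 further: cells exposed to compound for four days before flow analysis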
CRFBP-R2 agonist: agonists of human CRF-binding protein/CRF-R2 receptor complex; HEK293 CRF-R2/CRF-BP, calcium dye fluorescence (FLIPR); percent of saturating CRF peptide response; activation, % at 13.2 µM; 350,000 compounds, 0.46% hits;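 active means activation of at least 50%, plus an integration ratio under a set limit after plate pattern correction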;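 further: plate controls were neutral control wells without compound for no effect and CRF at EC100 for full effect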
CRFR2-BP antag: antagonists of CRF-binding protein/CRF-R2 receptor complex; 350,000 compounds, 0.59% hits; inhibition, % at 11.8 µM; AID 588475; HEK293 CRF-R2/CRF-BP, CRF-induced calcium fluorescence;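 active means inhibition of the ligand-induced calcium signal above about 50% at the single tested concentration, limit read from the data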
TPT1 inh: blocks Candida albicans tRNA 2'-phosphotransferase; 300,000 compounds, 0.81% hits; recombinant caTPT1, FP RNA substrate dephosphorylation; AID 1962; inhibition, % at 5 µM;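 active means inhibition above the mean of all tested compounds plus 3 SD, set per screening campaign, cut at about 24% in these data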;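 further: plate controls were DMSO alone for no effect and ferristatin control at 100 nM for full effect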
IDE act: boosts human insulin-degrading enzyme activity in HEK cells. P14735. FAbeta-B cleavage, fluorescence polarization; 0% vehicle, 100% cell-free pure enzyme wells. AID 493087. activation, % at 5.96 µM. 340,000 compounds, 0.073% hits;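 active means activation above the mean of all tested compounds plus 3 SD, set per screening campaign, cut at about 17% in these data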
IDE cell inh cf: confirmation of human insulin-degrading enzyme inhibitors in cells; shares compounds with IDE cell inh; HEK cells, FAbetaB cleavage, fluorescence polarization; inhibition, % at 5.59 µM; 1,200 compounds, 51% hits;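 active means mean inhibition across triplicate wells above the cutoff set by the earlier primary insulin-degrading enzyme screen, cut at about 16% in these data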;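 further: 0% = DMSO wells and 100% = 60 µM reference IDE inhibitor Ii1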
HEK293 tox: HEK cell cytotoxicity, counter-screen for IDE inhibitors; 1,200 compounds, 28% hits; shares compounds with IDE cell inh; inhibition, % at 5.59 µM; HEK293 cytotoxicity, ATP luminescence; in the data active means inhibition above about 22%;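 further: 0% = vehicle wells and 100% = reference cytotoxic drug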
Starred values were filed as active, the others as inactive.

How did COc1ccccc1-[n+]1c(C)cc(/C=C2\Sc3ccccc3N2C)cc1C do in these assays?
IDE cell inh: 52*; CRFBP-R2 agonist: 175*; CRFR2-BP antag: -169; TPT1 inh: 123*; IDE act: -70; IDE cell inh cf: 104*; HEK293 tox: 113*

How did O=C(NC1CC1)c1cccc2c1C(=O)c1ccc(N3CCC(Cc4ccccc4)CC3)cc1S2(=O)=O do in these assays?
IDE cell inh: 40*; Myeloid diff 2: inactive; CRFBP-R2 agonist: 83*; CRFR2-BP antag: -40; IDE act: -33; IDE cell inh cf: 70*; HEK293 tox: 45*

How did CCCc1cc(=O)oc2cc(OCC(=O)N3C[C@H]4C[C@@H](C3)c3cccc(=O)n3C4)c(Cl)cc12 do in these assays?
IDE cell inh: 0; Myeloid diff 2: inactive; CRFBP-R2 agonist: 0; CRFR2-BP antag: -4; TPT1 inh: -3; IDE act: 3

What do the screens show for `CN(CC(=O)Nc1ccc(Cl)cc1)C(=O)C1=COCCO1`?
IDE cell inh: 4; Myeloid diff 2: inactive; CRFBP-R2 agonist: 0; CRFR2-BP antag: -2; TPT1 inh: -3; IDE act: 0

How did Cc1cc(NC(=O)c2ccc(Cl)cc2)cc(C)c1OCC(=O)N1CCOCC1 do in these assays?
IDE cell inh: 9; Myeloid diff 2: inactive; CRFBP-R2 agonist: -2; CRFR2-BP antag: 5; TPT1 inh: -1; IDE act: -8

How did Cc1nc2c(ccc3nc(NC(=O)c4ccc5c(c4)OCCO5)sc32)s1 do in these assays?
IDE cell inh: 19*; Myeloid diff 2: inactive; CRFBP-R2 agonist: 0; CRFR2-BP antag: -7; TPT1 inh: -3; IDE act: -21; IDE cell inh cf: 6; HEK293 tox: 31*

How did CCOc1ccc(CN2C(=O)c3ccccc3C2=O)cc1C(=O)Nc1nnc(SCC)s1 do in these assays?
IDE cell inh: 4; Myeloid diff 2: inactive; CRFBP-R2 agonist: -1; CRFR2-BP antag: 15; TPT1 inh: -1; IDE act: 5

How did CCOCCCNC(=S)N1CCCN(c2nc3cc(C)c(C)cc3cc2C#N)CC1 do in these assays?
IDE cell inh: 21*; Myeloid diff 2: inactive; CRFBP-R2 agonist: 2; CRFR2-BP antag: -7; TPT1 inh: -3; IDE act: -9; IDE cell inh cf: 5; HEK293 tox: 17

What do the screens show for `CCOC(=O)C1CCCN(C2=NC(=O)/C(=C/c3ccc(O)c(OC)c3)S2)C1` (stereo not given)?
IDE cell inh: 25*; Myeloid diff 2: inactive; CRFBP-R2 agonist: 5; CRFR2-BP antag: -3; TPT1 inh: 20; IDE act: -28; IDE cell inh cf: 75*; HEK293 tox: 15

Results for COc1ccc(S(=O)(=O)NCC(=O)NCc2cc(=O)n(C)c(=O)n2C)cc1 ?
IDE cell inh: 1; Myeloid diff 2: inactive; CRFBP-R2 agonist: -1; CRFR2-BP antag: 6; TPT1 inh: -1; IDE act: 5

How did COc1cc(/C=C(\C#N)C(=O)NCc2cccs2)ccc1O do in these assays?
IDE cell inh: 34*; Myeloid diff 2: inactive; CRFBP-R2 agonist: 7; CRFR2-BP antag: -17; TPT1 inh: 11; IDE act: -41; IDE cell inh cf: 45*; HEK293 tox: 9

What do the screens show for `CC(=O)N1c2ccc(S(=O)(=O)N3CCC(C(=O)N4CCN(c5ccc(Cl)cc5)CC4)CC3)cc2CC1C` (stereo not given)?
IDE cell inh: 20*; Myeloid diff 2: inactive; CRFBP-R2 agonist: 24; CRFR2-BP antag: -22; TPT1 inh: -2; IDE act: -22; IDE cell inh cf: 10; HEK293 tox: 38*

Results for Cc1ccc(S(=O)(=O)Nc2cc(C(C(=O)OC(C)C)C(=O)C(F)(F)F)c(O)c3ccccc23)c(C)c1 (stereo not given) ?
IDE cell inh: 22*; Myeloid diff 2: inactive; CRFBP-R2 agonist: -4; CRFR2-BP antag: 42; TPT1 inh: 1; IDE act: -2; IDE cell inh cf: 4; HEK293 tox: 16

Results for CCCCN(C1CCS(=O)(=O)C1)S(=O)(=O)c1cc(C)ccc1C (stereo not given) ?
IDE cell inh: 0; Myeloid diff 2: inactive; CRFBP-R2 agonist: -1; CRFR2-BP antag: 6; TPT1 inh: 2; IDE act: 4

Results for CC(=O)NC(c1ccco1)c1cc(Cl)c2ccccc2c1O (stereo not given) ?
IDE cell inh: 36*; Myeloid diff 2: inactive; CRFBP-R2 agonist: -3; CRFR2-BP antag: 9; IDE act: -7; IDE cell inh cf: 11; HEK293 tox: 6

What do the screens show for `CCOC(=O)c1ccc(NC(=O)c2ccc3c(c2)C(=O)N(Cc2cccnc2)C3=O)cc1`?
IDE cell inh: 10; Myeloid diff 2: inactive; CRFBP-R2 agonist: 0; CRFR2-BP antag: -11; TPT1 inh: -2; IDE act: -4

How did COc1cccc(N2CCN(c3ncnc4c3[nH]c3ccc(F)cc34)CC2C)c1 (stereo not given) do in these assays?
IDE cell inh: 38*; Myeloid diff 2: inconclusive; CRFBP-R2 agonist: -3; CRFR2-BP antag: -13; TPT1 inh: -2; IDE act: -12; IDE cell inh cf: 28*; HEK293 tox: 122*

How did CCN(CC)S(=O)(=O)c1ccc2c(c1)nc(CCC(=O)Nc1ccccc1Cc1ccccc1)n2CC do in these assays?
IDE cell inh: 0; Myeloid diff 2: inactive; CRFBP-R2 agonist: -1; CRFR2-BP antag: 29; TPT1 inh: -1; IDE act: 2

What do the screens show for `CN1C(=O)N(c2cccc3ccccc23)C(n2cncn2)C1(C)C` (stereo not given)?
IDE cell inh: -2; Myeloid diff 2: inactive; CRFBP-R2 agonist: 0; CRFR2-BP antag: -10; TPT1 inh: -2; IDE act: 6

Results for CCCCn1c(SCC(=O)N2CCN(c3ccccc3)CC2)nc2ccsc2c1=O ?
IDE cell inh: 21*; Myeloid diff 2: inactive; CRFBP-R2 agonist: 0; CRFR2-BP antag: 16; TPT1 inh: 0; IDE act: -14; IDE cell inh cf: 6; HEK293 tox: 19

What do the screens show for `CCCOc1ccc(N2CC(C(=O)NC3=NCCS3)CC2=O)cc1` (stereo not given)?
IDE cell inh: 6; Myeloid diff 2: inactive; CRFBP-R2 agonist: 0; CRFR2-BP antag: -3; TPT1 inh: 1; IDE act: 8

What do the screens show for `Cc1ccc(S(=O)(=O)N2CCN(C(=O)C3CCCO3)CC2)cc1` (stereo not given)?
IDE cell inh: 0; Myeloid diff 2: inactive; CRFBP-R2 agonist: 3; CRFR2-BP antag: 6; TPT1 inh: -3; IDE act: -1

What do the screens show for `CC(=O)N1CCN(C2=NC(=O)/C(=C/c3ccc(OS(=O)(=O)c4ccccc4)cc3)S2)CC1`?
IDE cell inh: 10; Myeloid diff 2: inconclusive; CRFBP-R2 agonist: -1; CRFR2-BP antag: -16; TPT1 inh: 0; IDE act: -10
